The text below walks through data of PubChem BioAssay AID1508600 (Functional Genomics Laboratory (NCATS/FGL), 2020).

About 3,700 (7%) of roughly 53,000 sequences were called active.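 Rule for the calls: active = gene knockdowns whose robust z-score for IL-1 alpha signal is at least 2 or at most -2, so actives lie on both sides; inactive = the rest.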 The sample as a whole holds a higher share of actives than the screen did.

A short description of the test: Components of the Cytosolic LPS Sensing Pathway: Gene Identification via Genome-wide siRNA Screen.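 Note: robust z of the log signal after scaling to non-targeting control siRNA wells of the plate.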 To be noted: RAW264.7 macrophages, IL-1a HTRF, actives lie on both sides, screened at 100 nM (by protocol), cells primed 5 h with Pam3CSK4 first. Put shortly:
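Knockdown: 100 nM siRNA, 48h, RAW264.7. Stimulation: Pam3CSK4 5 h, then LipidA via TransIT-TKO 24 h. Output: supernatant IL-1a HTRF, negative-control-normalized, log robust z-score; viability by CellTiter-Glo.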
A general note: TR-FRET usually uses a lanthanide donor and a delayed reading to cut background.
As for GGUUGACACUCUGAGGGAATT against Pld2, the z-score was -0.175 (inactive).
As to GCAAAUUUACCUCGGUUUUTT against Olfr46, the z-score was 0.388 (inactive).
Next, GGAUGCUGACAAAAAUAUCTT against Iars: 0.447 (inactive); GGUGGACAGGAGAAAGGAATT against Npy6r: -0.578 (inactive).
Next, GCAUCUACUAUCCAAGUGATT against Alox8: 2 (active); GGCAUCCUGUUGAAACUGATT against Vezt: -0.962 (inactive); GCAAGGUGACAUCAGAAGUTT against Flot2: -0.709 (inactive).
As to GCGUGAGAGAUACCGCCAUTT against Gnai2, the z-score was -0.847 (inactive).
Next, GCAAAGGAUCGCUUGAAAATT against Mrpl40: -1.15 (inactive).
Next, GGUCGAAAGAAUAAUUUGUTT against Cct6a: -0.628 (inactive); CCGCUAUAUCACGGAGCAGTT against En1: 2.45 (active); “GCUAGAGGAGUUUCUAAACTT against Clu”: 0.0975 (inactive).
Next, GGACCUUUUGUCUAUAAUGTT against Arl4c: 0.759 (inactive); GGUCUGUGGGAAACAUAAATT against Gria3: -0.233 (inactive); CGCUACGUCCAGUAUCACCTT against Tmem192: -0.471 (inactive).
On to GCCUUGAACUAUGCAUAGATT against Eno2, for which the z-score was 1.7 (inactive).
Next, GCUACAGUAGUAAGACUAATT against Usp53: 2.67 (active); GGAACCUAAUUGAAUGGCUTT against Cmbl: 0.985 (inactive); GGUUUGGUUGAAAUUGAACTT against Smc5: -1.16 (inactive).
Turning to GGUUGGUUCUUACUUGAAATT against Mindy3, the z-score was 0.613 (inactive).
Turning to GGAACCAAUCGGGAUUUUGTT against B330016D10Rik, the z-score was 0.179 (inactive).
On to GGAACUUCGUCAGUACAUUTT against Setdb1, for which the z-score was 5.77 (active).
Turning to GGAGUUUGAACAUAUGAAGTT against Rcn1, the z-score is -0.417 (inactive).
For the sequence GCAGUUGACCACAGAAAAUTT against BC061237, the z-score is -1.35 (inactive).
Turning to GGAUAGCUCAUGAUGCUGUTT against Usp13, the z-score is -0.885 (inactive).
The same measure for CCUGUGGAUUACGGCCUCATT against Ube3b: -0.282 (inactive); for GGUUGUGAACAGUCCACCCTT against Ski: 0.461 (inactive); for GGAGAUUGUUGACCUGGUCTT against Tuba3b: 2.03 (active).
The same measure for CAGAUCCAUCUCUUAAUGGTT against Olfr204: 0.383 (inactive); for GGUCGUUUCUAUGAUUGGCTT against Olfr589: 0.568 (inactive).
